Only some compounds are listed: those with a hit (about 6.8% of all), similar ones and a draw of the others.
DPM-DC inhibit = S. pneumoniae DPM-DC inhibition. purified DPM-DC, PK/LDH coupled NADH fluorescence. calls only at 10 µM. 0.49% of 65,000 active. AID 556;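 active = the 320 compounds with the highest percent inhibition in the single-dose primary screen, excluding strongly autofluorescent ones, cut at about 32% in these data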;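 also: kinetic rate of NADH fluorescence loss reporting ADP formed by the decarboxylase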
A340 absorber = compounds absorbing at 340 nm; 65,000 tested, under 10 active; AID 708; fold change at 10 µM; compound absorbance at 340 nm, fold over control;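 active = at 10 µM dose, initial 340 nm absorbance at least 2 fold that of control wells; inactive = change under 2 fold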;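 also: initial absorbance extrapolated from kinetic A340 decline of NADH oxidation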
NADH enzymes = inhibition of NAD/NADH coupling enzymes, library profiling; IC50, µM (highest dose often 10 µM), for inactives: at the highest dose inhibition; coupled PK/LDH NADH assays, four targets; 0.02% of 65,000 active; AID 774;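 active = single-dose screening hits from any of four coupled enzyme assays that gave an IC50 when retested across doses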;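 also: the DPM-DC format reads NADH fluorescence rather than 340 nm absorbance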
PMK inhibit = blocks S. pneumoniae phosphomevalonate kinase; 0.49% of 65,000 active; inhibition, % at 10 µM; purified PMK, PK/LDH-coupled NADH absorbance 340 nm;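 active = top-ranked compounds by inhibition in the single 10 µM screen, taking a fixed number of the strongest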;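 also: 0% = full reaction with DMSO carrier and 100% = background rate without enzyme reaction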
Fluor 339 460 = intrinsic fluorescence of library compounds, ex339/em460 – biochemical, MLSMR library, data from DPM-DC assay, artefact control, profiling panel | compound autofluorescence, ex339/em460 nm, NADH buffer; hits give high values; 1 = no-compound wells, NADH background | fluorescence fold increase at 10 µM | 5.5% of 65,000 active | AID 709;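 active = at 10 µM, mean starting fluorescence two-fold or more over control wells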;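 also: signal is the first read of a kinetic run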
MK inhibit = S. pneumoniae mevalonate kinase inhibition. purified MK, PK/LDH-coupled NADH absorbance 340 nm. inhibition, % at 10 µM. 0.48% of 65,000 active;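 active = ranked among the strongest by inhibition in the single 10 µM screen, a fixed top-ranked set picked for dose follow-up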
Active calls of the source: *; i = inactive; . = no result given; + = active, no number.

SMILES | DPM-DC inhibit | A340 absorber | NADH enzymes | PMK inhibit | Fluor 339 460 | MK inhibit
CC(C)C1N=C2c3ccccc3N=C(SCC(=O)NCCc3ccc(S(N)(=O)=O)cc3)N2C1=O (stereo not given) | i | 1 | 7% | 8 | 2.4* | 10
COc1cccc(C2=CC(c3ccccc3)n3ncnc3N2)c1 (stereo not given) | i | 1.1 | 6% | 10 | 1.6 | 1
COC(=O)c1ccc(NC(=O)Cn2nnc3ccccc32)cc1 | i | 1.1 | 3% | 10 | 1 | 8
FC(F)(F)c1cccc(N2CCN(Cc3ccoc3)CC2)c1 | i | 1.1 | 21% | 12 | 1.1 | 50*
COCCCNC(=O)c1ccccc1NS(C)(=O)=O | . | 1.1 | 5% | 3 | 3.4* | 6
O=C(Cc1cn2ccsc2n1)OCc1nc2ccccc2s1 | i | 1 | 9% | 25* | 1 | 1
Cn1c(=N)c(S(=O)(=O)c2ccc(F)cc2)cc2c(=O)n3ccccc3nc21 | . | 1 | 13% | 15 | 3.4* | 10
CCc1nc2c(n1O)CCc1nonc1-2 | i | 1.1 | 5% | 11 | 1.1 | 3
Cc1ccc(CN(C)CCc2ccccn2)cc1 | i | 1.1 | 20% | 3 | 1.1 | 56*
NC(=O)c1c(C(F)(F)F)cc(-c2ccccc2)nc1NCCO | . | 1.1 | 8% | 9 | 3.7* | 7
CC1=C(C#N)C(C(F)(F)F)(C(F)(F)F)N=C(c2ccco2)N1 | i | 1 | 6% | 6 | 1.1 | 9
CC(C)(C)P(=O)(CO)c1ccccc1 (stereo not given) | i | 1.1 | 4% | 0 | 1.1 | 11
NC(=O)c1c(NC(=O)c2cc3ccccc3o2)sc2c1CCC2 | . | 1.1 | 5% | 9 | 2.1* | 0
Cn1nnc(NC(=O)COc2ccc(C3CCCCC3)cc2)n1 | i | 1 | 1% | 0 | 1.1 | 4
Cc1cc(C)cc(N2CCCn3c2nc2c3c(=O)n(CCN3CCOCC3)c(=O)n2C)c1 | i | 0.97 | 4% | 7 | 1 | 9
CCOC(=O)CCc1c(C)c2ccc(OCC(=O)OC(C)C)cc2oc1=O | . | 1 | 5% | 6 | 3.7* | 4
CN(C)CCNC(=O)c1ccc(COCC(F)(F)F)cc1 | i | 0.99 | 3% | 1 | 1 | 8
Cn1c(=O)cc(SCC(=O)N2CCCC2)c2ccccc21 | i | 1 | 4% | 7 | 1.4 | 6
O=C(NCCSCc1ccco1)Nc1ccccc1 | i | 1 | 9% | 20 | 1.1 | 6
COc1cc2nc(N3CCN(C(=O)C4COc5ccccc5O4)CC3)nc(N)c2cc1OC (stereo not given) | . | 1 | 2% | 4 | 2.5* | 6
COc1ccc2c(c1)c(C(=O)OCCN(C)C)c(C)n2C | i | 1 | 6% | 10 | 1.1 | 9
CCCCOC(=O)Nc1cc(OC)c(Cl)cc1OC | i | 1.1 | 2% | 2 | 0.99 | 3
Cc1nn(-c2ccccn2)c2c1-c1nc(N)ncc1CC2 | . | 1 | 4% | 7 | 3.6* | 0
CN1CCN(S(=O)(=O)c2ccc(N(C)Cc3cccs3)nc2)CC1 | i | 1 | 7% | 18 | 1.1 | 1
CCOC(=O)N1CCN(C(=O)CCN2C(=O)COc3ccc(C)cc32)CC1 | i | 0.96 | 3% | 7 | 1.1 | 3
SMILES | DPM-DC inhibit | A340 absorber | NADH enzymes | PMK inhibit | Fluor 339 460 | MK inhibit
O=c1c2ccccc2nc2n1CCCS2 | i | 1.1 | 0% | 1 | 1.1 | 0
CSc1nc2ccc(NS(=O)(=O)c3ccc(Cl)s3)cc2s1 | i | 1 | 4% | 13 | 1.2 | 0
COc1ccc(N2CC(C(=O)NCCCN3CCOCC3)CC2=O)cc1 (stereo not given) | i | 1 | 17% | 0 | 1.1 | 51*
COCCN1C=C(C(=O)OC)C(c2ccc3c(c2)OCO3)C(C(=O)OC)=C1 | . | 1.1 | 6% | 7 | 2.1* | 5
N#Cc1nc(-c2ccco2)oc1N1CCCC1 | . | 1.1 | 14% | 13 | 3.9* | 14
N#Cc1nc(-c2cccs2)oc1N1CCN(c2ccccc2)CC1 | . | 1 | 7% | 7 | 3.7* | 6
